Laboratory results reported in the supplement of paper PMC6555819.

Tests used:
Assay in all cases: PBM binding z-score (relative to random genomic background probes); higher = stronger binding; sequences stand for … in GC…GCGATTGACAGCGTAGAATGAAGG
[1] = system: FXR:RXRa (NR concentration 270 nM, RXRa partner concentration 90 nM)
How it was run: (§1)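 Custom Agilent 4×180K protein-binding microarrays carried double-stranded probes. Their 34-nt variable regions held direct-repeat seeds, single-nucleotide variants, half-site ablations and random human genomic background sequences. Arrays were incubated 1 h with ligand-free nuclear receptor dimers in PBS pH 7.4, 2% milk, 0.02% Triton X-100, 1 mM DTT, 0.2 mg/mL BSA and 0.4 mg/ml salmon testes DNA. Antibodies against each partner (one per run) detected binding, and scanned fluorescence was regression-normalized. Binding z-scores use random background probes as reference.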

[2] = system: LXRa:RXRa (NR concentration 270 nM, RXRa partner concentration 90 nM)
How it was run: as §1

[3] = system: LXRa homodimer (NR concentration 270 nM)
How it was run: as §1

[4] = system: LXRb:RXRa (NR concentration 270 nM, RXRa partner concentration 90 nM)
How it was run: as §1

[5] = system: LXRb homodimer (NR concentration 270 nM)
How it was run: as §1

[6] = system: PPARa:RXRa (NR concentration 270 nM, RXRa partner concentration 90 nM)
How it was run: as §1

[7] = system: PPARg:RXRa (NR concentration 180 nM, RXRa partner concentration 90 nM)
How it was run: as §1

[8] = system: PPARg:RXRa 270nM:90nM, anti-RXR (NR concentration 270 nM, RXRa partner concentration 90 nM)
How it was run: as §1

[9] = system: PPARg:RXRa 30nM:10nM, anti-RXR (NR concentration 30 nM, RXRa partner concentration 10 nM)
How it was run: as §1

[10] = system: PPARg:RXRa 90nM:30nM, anti-RXR (NR concentration 90 nM, RXRa partner concentration 30 nM)
How it was run: as §1

Sequence	PBM binding z-score [1]	PBM binding z-score [2]	PBM binding z-score [3]	PBM binding z-score [4]	PBM binding z-score [5]	PBM binding z-score [6]	PBM binding z-score [7]	PBM binding z-score [8]	PBM binding z-score [9]	PBM binding z-score [10]
TGACAAAGTTCAAAGGTAACGTAAGTATCCACAC	6.96	6.05	3.28	4.68	1.41	5.69	6.2	6.28	2.97	5.43
CAAACTAGGTCACGAAAGGTCGAAGTCGAATGAC	5.94	6.62	2.69	5.17	0.867	6.03	9.65	7.81	5.91	8.11
CCTCGGAGGACAGCAGGTCAGAGCTGTCCGCTTT	0.494	0.589	-0.357	-0.0868	-0.729	0.521	-0.863	-0.393	-1.22	-1.04
AGTCAAAGTTCAGGACGTGGTAACGTAAAGCACG	3.46	3.57	0.963	1.49	0.114	3.12	4.28	4.75	2.07	3.71
CCGACTGGGGCAGAAAGGTTACAATACCATCCGG	0.452	0.428	-0.0734	1.17	-0.707	2.02	1.77	2.68	0.821	2.01
ATATGTAGGTGATCGGGTCATTCAGTTTGCGCAT	1.36	1.47	0.268	1.79	0.875	4.72	6.45	5.32	3.24	5.22
TATACAGTGTCAAAGGCCAGAGTACGAATGTCGA	0.666	0.861	0.197	0.608	0.893	2.18	3.95	4.17	2.41	3.86
TAGTCTAGGTCATGCGGGCCAGTATAGTGTCGGC	4.02	3.48	1.36	1.76	1.87	3.92	4.97	4.56	1.78	3.81
CCTATTAGCTGACCATAAGGGCAACCGAAGCTCG	0.524	0.335	0.221	0.0745	0.36	0.273	0.333	-0.0328	-0.243	-0.184
CCTAGTTGGGCAAGGTCACACACGCTATAGGTAC	3.55	3.21	1.32	3.28	0.0205	3.88	2.45	2.92	1.03	2.25
CGTCAAAGTTCAACTCAGGTAACGTAAAGCACGC	7.13	6.43	4.59	4.35	1.99	5.08	4.66	5.43	2.08	4.01
CAAACTAGGTCAAAGAGGTCAAAGTCCGTGCGTA	6.71	6.33	6.39	5.91	2.23	6.17	8.55	7.69	6.36	7.64
TGAATGAGGTTATAAGATCTGGGAACGTTGCAAA	1.32	1.03	-0.215	1.06	-0.0795	2.54	1.01	1.83	0.892	1.58
TCTTGTAGATCAGCCGGTTAAGAAAGCTGGCCAA	-0.161	0.143	-0.223	0.0561	-0.394	0.168	-0.791	1.24	2.52	1.74
AATACAGGGTCACTCGGCCAGAGTAGGTACGAAT	6.58	5.13	1.19	4.06	1.03	5.6	6.87	5.81	2.53	4.66
CCTAGCAAGCCAGGGTCACTCAAGCATTTCGCTT	2.31	1.92	-0.142	2.16	-1.12	3.13	0.169	1.09	-0.503	0.224
CTCGAAAGGTCGGTTGAGGTGAGTACACGGATAA	2.34	1.85	-0.128	1.5	-0.0877	2.77	0.546	1.4	0.191	0.951
ATATGTGGGTTACATCCGGGTCATTCAGGCTATG	2.27	4.1	1.26	3.06	1.12	4.12	5.38	4.48	2.02	3.36
ACAGACATGTGATGAAGGTAACTCAGGCTATCAT	0.000592	-0.0384	-0.258	-0.35	-0.283	-0.131	0.611	-0.0726	-0.0978	0.0328
GGGACGAGGGCAAAGTTGATAGCATCTGTCGACG	1.7	1.11	-0.058	1.41	0.182	3.68	6.58	6.7	5.3	6.62
GCAGACAGGTGAAACGCATGTAACTCAGGGTGGC	-0.379	-0.173	-0.544	-0.265	-1.29	0.825	0.841	-0.0772	-0.653	-0.344
ATCTCTAGGTAAAGTTCAGTCAAAGATCGATAGA	1.73	3.21	2.37	1.64	0.899	2.44	3.53	4.45	2.64	4.1
CCAGACAGGTCAAAGGTAACTCAGTCTGGTACGC	6.4	4.97	0.903	4.17	0.453	5.83	7.89	7.43	6.13	8.02
CCAGACAGGTGAAAGCTAACTCAGTCTGGTACGC	-0.364	-0.206	-0.559	-0.0941	-0.593	0.302	0.368	-0.0659	-0.35	-0.285
